Assay outcomes: PubChem, several laboratories
Hck-Nef inh = inhibitors of Nef-activated human Hck kinase, primary screen, biochemical, Z-Lyte FRET, 384-well, Hck-YEEI; 220,000 compounds, 0.68% hits; Tyrosine-protein kinase HCK (Homo sapiens), P08631; Recombinant Hck-YEEI plus Nef, Z-Lyte FRET kinase assay; inhibition, % at 20 µM;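 active = Hck-Nef kinase inhibition above about 50%, limit read from the data; inactive = inhibition below that limit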;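 note: 0% = DMSO with Hck plus Nef and 100% = Hck alone without Nef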
LYPLA2 inh = LYPLA2 inhibitors, primary screen, counter-screen for PME1 inhibitor project, biochemical, fluorescence polarization, FP-Rh probe ABPP; Acyl-protein thioesterase 2 (Homo sapiens), O95372; recombinant LYPLA2; inhibition, % at 5.9 µM; 320,000 compounds, 0.38% hits;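 active = inhibition above the screen-wide mean plus 3 SD, limit set per campaign, cut at about 26% in these data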;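 note: 0% = LYPLA2 with DMSO and 100% = wells lacking LYPLA2 enzyme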
Target sequence (O95372 whole entry, looked up): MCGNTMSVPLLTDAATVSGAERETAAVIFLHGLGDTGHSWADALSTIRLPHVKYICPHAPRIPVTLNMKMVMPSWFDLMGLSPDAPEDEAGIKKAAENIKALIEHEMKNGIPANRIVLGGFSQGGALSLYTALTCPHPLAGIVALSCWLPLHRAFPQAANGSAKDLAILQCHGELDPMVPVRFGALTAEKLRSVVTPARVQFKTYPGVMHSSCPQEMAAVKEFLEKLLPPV
LYPLA1 inh = LYPLA1 inhibitors, primary screen, counter-screen for PME1 inhibitor project, biochemical, fluorescence polarization, FP-Rh probe ABPP; Acyl-protein thioesterase 1 (Homo sapiens), O75608; recombinant LYPLA1; inhibition, % at 5.9 µM; 320,000 compounds, 0.16% hits;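 active = inhibition above the mean of all tested compounds plus 3 SD, set per campaign, cut at about 14% in these data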;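 note: inhibitors block serine hydrolase probe labeling of LYPLA1 so polarization falls; 0% = enzyme with DMSO and 100% = wells lacking LYPLA1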
Target sequence (O75608 whole entry, looked up): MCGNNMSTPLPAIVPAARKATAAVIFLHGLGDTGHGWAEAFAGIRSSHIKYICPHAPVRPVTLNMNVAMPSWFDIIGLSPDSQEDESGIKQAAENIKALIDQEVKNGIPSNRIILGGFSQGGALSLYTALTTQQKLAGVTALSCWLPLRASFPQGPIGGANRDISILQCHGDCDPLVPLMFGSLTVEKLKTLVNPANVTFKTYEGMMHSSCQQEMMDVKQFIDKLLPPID
Rin1-Abl PPI inh = inhibitors of Rin1-Abl protein binding, primary screen, biochemical, TR-FRET | Tyrosine-protein kinase ABL1 (Homo sapiens) + Ras and Rab interactor 1 (Homo sapiens), … | inhibition, % at 7.35 µM | 360,000 compounds, 0.4% hits; in the data active = inhibition above about 5%, passing the limit was not always enough
p97 inhibitor = inhibitors of human p97 ATPase, primary screen, biochemical; Transitional endoplasmic reticulum ATPase (Homo sapiens), P55072; recombinant p97 ATPase, Kinase-Glo ATP luminescence, 3 h; inhibition, % at 8 µM; 220,000 compounds, 0.42% hits; AID 1481, 2009; in the data active = inhibition above about 15%;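 note: 0% = DMSO vehicle and 100% = wells lacking enzyme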
PREPL inhibitor = PREPL enzyme inhibitors, primary screen, biochemical, fluorescence polarization. 320,000 compounds, 0.68% hits. inhibition, % at 5.96 µM. recombinant PREPL, fluorescence polarization activity-based probe. Prolyl endopeptidase-like (Homo sapiens), Q4J6C6. AID 2751, 2010; in the data active = inhibition above about 43%;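 note: 0% = enzyme with DMSO and 100% = wells lacking enzyme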
p97 confirm = p97 ATPase inhibitors, retest, confirmation, biochemical; shares compounds with p97 inhibitor; recombinant p97 ATPase, Kinase-Glo ATP luminescence; inhibition, % at 8 µM; 760 compounds, 44% hits; AID 1517, 2009;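 active = percent inhibition of p97 ATPase above a set limit, the primary screen's mean plus 3 SD, cut at about 15% in these data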;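 note: 0% = DMSO wells and 100% = wells lacking p97 protein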
Starred values were filed as active, the others as inactive; nt = not tested or not shown. Rows were chosen to be rich in hits. Some 1.7% of all compounds tested hit in one or more screens of this group.

SMILES	Hck-Nef inh	LYPLA2 inh	LYPLA1 inh	Rin1-Abl PPI inh	p97 inhibitor	PREPL inhibitor	p97 confirm
Oc1ccc(/C=N/NC(=S)Nc2cccnc2)c(O)c1	4.7	0.6	-0.7	-4.2	19.4*	15.1	25.6*
CC1CCCCN1CCCNC(=O)C1CCCN(c2ncnc3c2nc2n3CCCCC2)C1 (stereo not given)	nt	0.1	2.5	3.4	nt	0.2	nt
Cc1ccc(NC(=O)COC(=O)CCc2nc3ccccc3c(=O)[nH]2)cc1Cl	11.2	2.1	1.4	3.5	16.3*	-14.3	1.4
COC(=O)[C@H](C)NC(=O)N1CCC(Cc2ccccc2)CC1	nt	-1.6	0.0	-2.8	nt	-0.4	nt
Cc1ccc(C)c(SCC(=O)OC/C(O)=C(\C#N)c2nc3ccccc3[nH]2)c1	34.1	nt	nt	2.5	18.0*	nt	39.9*
COc1ccc2c(c1)c(/C=N/Nc1nc3ccccc3[nH]1)c(C)n2C	14.3	-2.8	-2.0	-0.9	32.7*	42.0	10.6
Cc1[nH]c2ccccc2c1/C=N/NC(=O)c1cc(C(C)C)[nH]n1	30.5	10.3	2.1	-4.6	17.3*	-3.0	17.4*
O=C(NCc1ccco1)c1ccc(Br)c(S(=O)(=O)N2CCCCC2)c1	0.2	-5.4	-3.8	2.7	-2.2	-6.1	nt
O=C1CC(N2CCOCC2)=NN1c1ccc([N+](=O)[O-])cc1	8.0	2.4	2.8	4.2	8.3	-1.9	nt
Cc1cc(=O)n2[nH]c(-c3ccsc3-n3c(C)ccc3C)cc2n1	29.9	8.2	-4.1	2.8	23.2*	28.6	12.3
CC(C)(CC(=O)O)Cc1nc(-c2ccc(Cl)cc2)no1	18.3	8.7	0.0	-0.7	18.6*	4.1	3.1
O=C(NC1CCOCC1)C1CCC(=O)N(Cc2cccc(C(F)(F)F)c2)C1 (stereo not given)	nt	3.2	-0.5	0.0	nt	2.3	nt
CCCCC(=O)NC(=S)Nc1cc(C(=O)O)ccc1OC	14.3	-2.0	0.5	1.1	17.8*	-0.4	9.7
O=C(NCCN1CCN(c2ccccc2)CC1)c1cccn2c(=O)c3ccccc3nc12	2.6	8.4	1.5	-2.2	2.3	-14.3	nt
Oc1cccc(/C=N/NC(=S)Nc2cccnc2)c1O	4.3	-2.1	-4.7	0.0	17.8*	5.2	34.6*
CCCn1c(=O)c(C(=O)NCCc2ccc(OC)cc2)c(O)c2ccccc21	nt	nt	nt	-0.6	nt	nt	nt
CC1CCN(C(=O)COC(=O)c2cccs2)CC1	nt	nt	nt	-0.5	nt	9.3	nt
Cc1nc2cc(-c3ccsc3-n3c(C)ccc3C)[nH]n2c(=O)c1Cl	0.8	-0.6	-2.9	2.2	29.8*	23.8	10.1
Cc1cc(-c2n[nH]c(=S)n2/N=C/C=C/c2ccco2)n[nH]1	10.5	5.3	1.5	3.0	24.2*	3.7	9.2
CCn1ccnc1CNC(=O)C1CCC(=O)N(Cc2ccccc2F)C1 (stereo not given)	nt	14.4	4.2	0.6	nt	-0.8	nt
Cc1cccc(NC(=O)c2sc(NC(=O)c3ccco3)c(C#N)c2C)c1C	5.2	1.0	-2.1	2.5	15.6*	-1.8	9.6
C1=C(c2cc3ccccc3cn2)CCCC1	nt	nt	nt	2.6	nt	-24.3	nt
Cc1ccnc(NC(=O)c2ccc3[nH]c(=O)c(=O)[nH]c3c2)c1	nt	13.9	4.3	1.5	nt	6.2	nt
C=CCN1C(=O)N(/C=C/C)c2cccc3cccc1c23	1.3	5.7	-1.8	-3.6	15.3*	19.2	5.9
COc1ccc(NC(=O)C2CC(c3ccc(Cl)cc3)=NO2)cc1OC (stereo not given)	nt	5.8	5.0	-0.8	nt	38.1	nt
SMILES	Hck-Nef inh	LYPLA2 inh	LYPLA1 inh	Rin1-Abl PPI inh	p97 inhibitor	PREPL inhibitor	p97 confirm
O=C(Nc1ccc2nc(-c3ccco3)c(-c3ccco3)nc2c1)NC1CC1	45.8	nt	nt	5.6	30.6*	nt	24.5*
CN(Cc1ccc(Cl)cc1)C(=O)COC(=O)c1ccc(-c2ccc(O)cc2)cc1	nt	-2.3	-0.9	-1.1	nt	4.2	nt
CC1=NN(c2ccc(C)cc2C)C(=O)C1C(c1ccccc1O)C1C(=O)N(c2ccc(C)cc2C)N=C1C (stereo not given)	5.3	5.2	-1.4	1.8	27.8*	-5.0	7.9
COc1ccc(OC)c2sc(NC(=O)CCS(=O)(=O)c3ccccc3)nc12	-0.8	-0.4	-1.0	-2.8	18.9*	3.8	25.3*
NC(=O)c1cccc(-c2ccnc3c2CC(C(=O)NCc2ccco2)O3)c1 (stereo not given)	nt	nt	nt	0.9	nt	nt	nt
COc1ccc2ccc(C(C)(C(C)=O)C(=O)OC(C)C)cc2c1 (stereo not given)	nt	-13.4	-2.6	-0.3	nt	2.6	nt
COc1ccc(/C=C2\SC(=O)N(CC(=O)Nc3ccc(O)cc3)C2=O)cc1OC	nt	nt	nt	-0.5	nt	nt	nt
CCN(CC(=O)Nc1cc(Cl)ccc1C)C(=O)c1ccc2c(=O)n3c(nc2c1)CCC3	nt	-5.4	-2.9	-3.1	nt	-5.3	nt
CN(C)S(=O)(=O)c1cccc(NC(=O)c2ccc(S(=O)(=O)N3CCCC3)cc2)c1	nt	-4.0	-1.7	6.3	nt	-7.8	nt
Cc1ncc([N+](=O)[O-])n1CC(=O)Nc1cc(Cl)ccc1Cl	nt	4.9	-2.2	-1.3	nt	19.1	nt
O=C(NNc1cc(N2CCOCC2)nc(N2CCOCC2)n1)c1ccc([N+](=O)[O-])cc1	12.8	nt	nt	-5.9	22.5*	nt	7.1
CC(=O)N(C(C)=O)c1nc(-c2ccccc2)cn1/N=C/c1cccc([N+](=O)[O-])c1	17.6	4.5	2.9	0.8	17.8*	7.4	23.6*
CN1C(=O)C2(C(C#N)=C(N)N(c3cc(Cl)cc(Cl)c3)C3=C2C(=O)CCC3)c2ccccc21 (stereo not given)	3.9	-2.1	-1.1	-3.0	0.5	-1.0	nt
Cc1ccccc1NC(=O)C(Cl)=C(Cl)Cl	21.2	-5.0	-0.7	3.5	27.2*	9.7	36.1*
COc1cccc(NC(=O)CN(C)C(C)C(=O)NC(C)c2ccc(Cl)cc2Cl)c1 (stereo not given)	nt	nt	nt	-0.8	nt	nt	nt
Cc1c(O)ccc2c(O)c(NC(=O)c3ccc4c(c3)CCC(C)(C)O4)c(=O)oc12	13.8	1.8	-1.2	1.0	29.4*	-8.4	0.5
